# This is a sample that favours compounds with a hit; in the whole collection about 19% have one here.
# DT40 TDP1 no CPT = qHTS for Inhibitors of human tyrosyl-DNA phosphodiesterase 1 (TDP1): qHTS in cells in absence of CPT; DT40 Tdp1-/- hTDP1 cells, no CPT, ATP luminescence, 48 h; Potency, µM (top dose mostly 46.2 µM), most hits filed as inhibitors; 15% of 420,000 active; AID 686978, 2013; further: nearly all actives have a fitted effect of over 55% in size
#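 Stably hTDP1-transfected Tdp1-null chicken DT40 cells were treated with library compounds minus camptothecin and grown for at least 48 hr at 37 °C, after which cellular ATP was quantified by luminescence.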
# HT1080 IDH1KD tx = toxicity to HT-1080 IDH1 knockdown cells (counter line); HT-1080 IDH1 knockdown viability, ATP luminescence, 48 h; AID 686971; Potency, µM (doses to about 46.1 µM), most hits filed as cytotoxic; 2% of 360,000 active
#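 Using the IDH1-knockdown HT-1080 line run in the same batch and compound series as the NT line, viability after 48 h at 37 °C was determined by CellTiter-Glo luminescence and expressed as % activity.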
# DT40 TDP1 CPT = DT40-hTDP1 cell growth loss with CPT; chicken DT40 Tdp1-/-;hTDP1 cells + 20 nM CPT, ATP luminescence, 48 h; Potency, µM (series often up to 46.2 µM), hits mostly inhibitors; 12% of 420,000 active; further: nearly all actives have a fitted effect of over 55% in size
#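 Chicken DT40 Tdp1-/- cells complemented with human TDP1, 400 cells/well, exposed to compounds plus 20 nM camptothecin for at least 48 h at 37 C; viability read as ATP content by CellTiter-Glo luminescence.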
# IL-1B inflam inh = blocks inflammasome-driven IL-1 beta release; THP-1 LPS/ATP IL-1B secretion, AlphaLISA, 16 h; active compounds read low; activity change, % at 57.5 µM; 4.7% of 360,000 active; in the data active means activity change below about -50%; inconclusive means mostly about -30% to -49%
#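 THP-1 cells pretreated 1 hr with compounds (up to 57.5 uM final), then stimulated with LPS (250 ng/mL final) plus ATP (1.25 mM final); secreted IL-1B measured by AlphaLISA after 16 hr, decreased signal indicating inhibition.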
# HT1080NT lethal = kills 2HG-producing HT-1080-NT fibrosarcoma cells. HT-1080-NT fibrosarcoma viability, CellTiter-Glo ATP luminescence, 48 h. Potency, µM (top dose mostly 46.1 µM), hits mostly cytotoxic. 1.6% of 360,000 active. AID 686970;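 further: NT is the 2HG producing partner of a matched IDH1 knockdown line; nearly all actives have a fitted effect of over 55% in size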
#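 HT-1080-NT; 750 cells/well; 5% FBS RPMI; 48 h compound, 37 degrees C; CellTiter-Glo luminescence; curve fitting and curve-class assignment.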
# A number is an active result; i = inactive; ? = inconclusive; nt = no result given; ! = a repeat was not active; [ ] = another dose, or the depositor's remark. Unless noted, the call rests on the fitted dose curve; in most records, active means well fitted curve in the direction sought with a large enough effect; inconclusive means small, poorly fitted or top-dose-only effect, or another doubt; inactive means no such curve, though single readings can be large; an effect the other way counts as inactive or inconclusive.
SMILES,DT40 TDP1 no CPT,HT1080 IDH1KD tx,DT40 TDP1 CPT,IL-1B inflam inh,HT1080NT lethal
Cc1ccc(S(=O)(=O)N2CCN(C(=O)COC(=O)/C=C/c3ccc(F)cc3)CC2)c(C)c1,?,i,?,i,i
COc1ccc(Nc2nnc(-c3ccc(C)c(S(=O)(=O)NCc4nc5ccccc5[nH]4)c3)c3ccccc23)cc1,10µM,nt,21µM,nt,nt
COC(=O)C(C(C)=O)C1=C/C(=N\S(=O)(=O)c2ccc(C)cc2)c2ccccc2C1=O (stereo not given),10µM,?,3.5µM,i,?
CC(=O)c1ccc(NC(=O)c2cnsn2)cc1,i,i,i,i,i
COc1ccc(NC(=S)N2CCC(Cc3ccccc3)CC2)cc1,5.2µM,i,10µM,-58,i
COc1cc(NC(=O)N2CCC(CN3CCCCCC3)CC2)cc(OC)c1OC,i,nt,i,nt,nt
CCOc1ccccc1Nc1nc2ccccc2nc1NS(=O)(=O)c1ccc(Cl)cc1,5.17µM,nt,?,nt,nt
CCC(C(=O)OCC(=O)NCc1ccc2c(c1)OCO2)c1ccccc1 (stereo not given),i,i,i,i,i
O=C(NCc1cccnc1)c1ccc(S(=O)(=O)Nc2ccccc2)cc1,i,i,i,i,i
CCC(C)c1ccccc1OCCCNC1CCCC1 (stereo not given),18µM,i,?,-70,i
CCN(c1ccccc1)S(=O)(=O)c1ccc(Cl)c(NC(=O)Nc2ccc(Cl)cc2C#N)c1,16.4µM,i,16.4µM,-53.3,i
Cc1cc(S(=O)(=O)NCCc2csc(-c3cccc(F)c3)n2)ccc1F,1.3µM,nt,?,nt,nt
CCOc1ccccc1Nc1ncnc2c1cnn2-c1ccc(C)cc1,i,nt,?,nt,nt
Cc1ccc(OCC(=O)NNC(=O)c2cccnc2)cc1C,i,i,i,i,i
NS(=O)(=O)c1ccc(NC(=S)NNC(=O)c2ccc(Br)o2)cc1,i,i,i,i,i
Cc1cc(NCc2ccccc2)nc2ccccc12,?,?,?,i,i
CC(C)(C)NC(=O)C(=O)NNC(=O)c1cccc(F)c1,i,?,i,?,i
COc1cc(Cl)ccc1OC1(C)CCN(Cc2ccc(SC)cc2)C1 (stereo not given),18µM,?,13µM,?,?
CCOc1ccc(-n2c(SCc3cc(=O)oc4cc(C)ccc34)nnc2-c2cccnc2)cc1,?,i,?,-54.4,i
COc1ccc(NC(=O)CSc2nc3c(oc4ccccc43)c(=O)n2Cc2ccco2)cc1Cl,20.6µM,nt,?,nt,nt
OCCCNc1c2ccccc2nc2ccccc12,9.2µM,12µM,12µM,-104,23µM
CCOC(=O)C1CCN(C(=O)c2ccc(NC(=O)c3nsc4ccccc34)cc2)CC1,?,nt,20.6µM,nt,nt
Cn1c(=O)n(C)c2cc([N+](=O)[O-])c(N3CCN(C(=O)C(C)(C)C)CC3)cc21,13µM,i,16µM,i,i
CC(C)N(C#N)c1nc(N2CCOCC2)nc(N2CCOCC2)n1,10.3µM,i,20.6µM,?,i
Cc1c(C(=O)N2CCN(c3ncccn3)CC2)oc2ccc(Cl)cc12,i,i,i,i,i
SMILES,DT40 TDP1 no CPT,HT1080 IDH1KD tx,DT40 TDP1 CPT,IL-1B inflam inh,HT1080NT lethal
NC(=O)c1oc2ccccc2c1NC(=O)C1COc2ccccc2O1 (stereo not given),i,i,i,i,i
Cc1ccccc1OCCNc1cc(N2CC(C)NC(C)C2)ccc1[N+](=O)[O-] (stereo not given),?,?,15µM,?,?
Cc1c(CC(=O)N[C@@H](C)C(=O)O)c(=O)oc2cc3c(cc12)CCC(C)(C)O3,i,i,i,i,i
COc1ccc(S(=O)(=O)N2CCN(CC(=O)Nc3cc(OC)cc(OC)c3)CC2)cc1,?,i,?,i,i
O=C(c1ccccc1Br)N1CCN(c2ccc([N+](=O)[O-])c(N3CCOCC3)c2)CC1,i,i,i,i,i
O=C(CCCCCn1c(=S)[nH]c2cc3c(cc2c1=O)OCO3)N1CCN(c2ccccc2)CC1,i,i,?,i,i
CN(C)CCNc1ccc(CO)c2sc3ccc(O)cc3c(=O)c12,0.15µM,16µM,0.026µM,-100,?
CCCCCCOc1ccc(/C(C)=N/NC2=NCCN2)cc1,?,i,?,-56,i
O=C1OC(c2ccc(F)cc2)CC1CN1CCOCC1 (stereo not given),10µM,16µM,5.8µM,i,?
CC(=O)Nc1cccc(-c2ccnc3c2CC(C(=O)NCc2ccncc2)O3)c1 (stereo not given),i,i,i,i,i
CC(C)CCNC(=S)Nc1ccc(Br)cc1,16µM,i,?,i,i
CCc1ccc2occ(CC(=O)Nc3nnc(C)s3)c2c1,i,nt,i,nt,nt
COc1ccc(NC(=O)CC(C)S(=O)(=O)c2cc3c(cc2C)NC(=O)CO3)cc1OC (stereo not given),i,nt,i,nt,nt
Cc1ccccc1N/C(=C(/C(Cl)=C(Cl)Cl)[N+](=O)[O-])n1nnc2ccccc21,?,?,16.4µM,i,i
COc1ccc(-c2csc(C(C)(O)c3ccccc3)n2)cn1 (stereo not given),?,i,?,i,i
Cc1c(C(=O)N2CCCc3ccccc32)oc2ccc(S(=O)(=O)N3CCOCC3)cc12,11.2µM,?,14.1µM,i,?
COC(=O)c1cc(=O)n(-c2ccc(C(F)(F)F)cc2)[nH]1,i,i,i,i,i
Cc1ccc(Cn2cc(S(=O)(=O)c3cccc(C)c3)c(=O)c3cc(F)c(N4CCOCC4)cc32)cc1,i,nt,?,nt,nt
COc1ccc(C2=C(N3CCN(c4cc(Cl)ccc4C)CC3)c3ccccc3C2=O)cc1,?,nt,21µM,nt,nt
CCCN1Cc2cccc(C(=O)Nc3ccc(C(C)=O)cc3)c2C1=O,i,nt,i,nt,nt
COc1ncc(-c2ccc(N3C(c4ccsc4)=Cc4ccc(F)cc4C3CC(C)=O)cc2)cn1 (stereo not given),?,i,?,i,i
O=C(Nc1nncs1)c1cc(S(=O)(=O)N2CCCCC2)ccc1Cl,i,i,i,i,i
O=C1N[C@@H](Cc2ccccc2)C(=O)N2[C@@H]3N(S(=O)(=O)c4ccccc4)c4ccccc4[C@]3(Br)C[C@@H]12,?,i,?,?,?
O=C(CCc1ccccc1)NC(=S)Nc1ccc(S(=O)(=O)N2CCOCC2)cc1,16µM,i,?,i,i
Cc1ccc2nc(-c3ccc(C)o3)c(Nc3ccc(Cl)cc3)n2c1,?,i,?,nt,i
CCOc1ccccc1NC(=O)NCc1ccccn1,i,i,i,i,i
CCc1cc(=O)oc2cc3occ(-c4ccc(OC)c(F)c4)c3cc12,2.1µM,5.2µM,4.6µM,i,5.2µM
CCc1ccc(Nc2ncnc3sc4c(c23)CCCC4)cc1,18.4µM,nt,20.6µM,nt,nt
